Measurements from PubChem BioAssay (NCI).
Compounds without any hit were thinned out: in the full panel of roughly 83,000, 20% have a hit.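 Cell lines were cultured in 96-well plates, exposed to a single compound concentration, and assessed for percent growth 48 hours later.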 A number with no mark means an inactive call. The source made the active and inactive calls. Rule for the calls: active = growth percent below 10; inactive = the rest.

test system: HL-60(TB) leukemia; assay: NCI-60 one-dose screen, 48 h (100 = growth as untreated, 0 = no growth, -100 = all killed); details: 10 µM unless noted

Structure (SMILES) | growth
CC(C)(C)CC(C)(C)Nc1c(-c2c(O)c3ccccc3oc2=O)nc2sc3ccccc3n12 | 21.6%
CN(C)c1ccc(/C=N\NC(=O)c2ccc3nc(-c4ccc(Cl)cc4)[nH]c3c2)cc1 | 37.4%
CCOc1cccc2c(NC(C)CCCN(CC)CC)c(C)cnc12 (stereo not given) | 105%
CCCCCCCCCCCCCCCCCC1=NC(C)(C)CN1CCO | -62.2% (active)
c1ccc2c(c1)OC1OC2Oc2ccccc21 | 80%
O=C(Nc1ccc(Cl)cc1F)c1cc(F)ccc1O | -43.8% (active)
O=C(Nc1nc(-c2ccc(Cl)cc2)cs1)c1cc(-c2ccc(Br)cc2)nc2ccc(Cl)cc12 | -24.7% (active)
CCOc1ccc(C(C[N+](=O)[O-])Sc2ccccc2N)cc1 (stereo not given) | -16.2% (active)
COc1ccc(-c2nc3ccc(-c4nc5ccc(N6CCN(c7ccc(F)cc7)CC6)cc5[nH]4)cc3[nH]2)cc1OC | 46.5%
COc1ccc(-c2nc(SCCC(C)C)nc(Nc3ccc(C(=O)O)cc3)c2C#N)cc1 | 71.6%
COc1cc(/C=C/C(=O)/C=C/c2cc(OC)c3c(c2OC)OCO3)c(OC)c2c1OCO2 | 27.2%
CO[C@H]1/C=C(/C)CCC[C@H](C)[C@H](O)[C@@H](C)C(=O)C(C)(C)[C@@H](O)CC(=O)O[C@@H]1/C(C)=C/c1csc(C)n1 | 24.3%
CN1CCN(Cc2ccc(NC(=O)c3cccc(C#Cc4c(N)ncc5ccc(F)cc45)c3)cc2C(F)(F)F)CC1 | -53.7% (active)
CC1CCCCN1CCCNC(=O)c1ccc2c(c1)sc1nc(-c3ccc(F)cc3)cn12 (stereo not given) | 74.1%
Cn1cc(-c2noc(C(=O)c3cn(C)c4ncc(Br)cc34)n2)c2ccccc21 | 103%
COc1ccc(C(=O)/C=C/c2c(Cl)c3c(c(OC)c2Cl)OCC(=O)N3)cc1 | 13.8%
CC1=NNC(=O)C1CCC(=O)N/N=C(\C)c1ccc2ccccc2c1 (stereo not given) | 86.4%
Cn1nc(C(F)(F)F)c(-c2cc(C(F)(F)F)cc(C(F)(F)F)c2)c1-c1ccc(OCc2ccc(Cl)cc2)cc1O | -39.9% (active)
O=C(Nc1ccncc1)C(=O)c1cn(S(=O)(=O)c2ccc(F)cc2)c2ccccc12 | 0.498% (active)
CS(=O)(=O)c1nccc(-c2c(-c3cccc(OCc4ccc(F)cc4)c3)nc3sccn23)n1 | 43.7%
CCCCCCCC/C=C\CCCCCCCC(=O)Oc1cccc2cccnc12 | 83.9%
COc1ccc(/C=C(\C#N)C(=O)Nc2cccc(Nc3nc(SC)nc(-c4cccc([N+](=O)[O-])c4)c3C#N)c2)cc1OC | 95%
COc1ccc(C(=O)N2C=Cc3ccccc3C2C#N)cc1 (stereo not given) | 66.5%
CN1CCN(C2=C(Cl)C(=O)c3ccccc3C2=O)CC1 | 24.8%
O=C(c1ccc(F)c(Cl)c1)N1c2ccccc2Sc2ccccc21 | 30.8%
